Structures can show the parent of a compound that is named as a salt. Unmarked numbers belong to inactive results.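 How the source made its calls: for the amine columns active = adjusted P below 0.05 in both replicates with a change the same way and a mean fold change under 0.8 or over 1.25; inactive = the rest.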

39 compounds from the supplement of paper PMC12494721 can be followed below.

For this assay, the system named is Clostridium sporogenes DSM 1664. Description: fold change of Tryptamine concentration vs plate DMSO controls (fold change (ratio)); higher = more amine produced, active = hit call of the paper (significant change in both replicates, either direction). Conditions: incubation time: 27 h, anaerobic, 37 °C. In a few lines: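 In 80 µL wells, cultures of four gut bacterial strains in mGAM started at OD 0.1 before a 1:1 dilution and grew anaerobically at 37 °C for 27 h. Compounds were added to 20 µM final, except sweeteners at 50 µM final. After extraction of whole cultures with cold acetonitrile/methanol plus 0.1% formic acid and centrifugation, amines were measured by LC–triple-quadrupole MS in dynamic MRM mode against external calibration curves, with within-batch drift correction. Values give fold change over DMSO controls on the same plate, averaged across 2 biological replicates.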
With `CN[C@H](CC(C)C)C(=O)N[C@H]1C(=O)N[C@@H](CC(N)=O)C(=O)N[C@H]2C(=O)N[C@H]3C(=O)N[C@H](C(=O)N[C@H](C(=O)O)c4cc(O)cc(O)c4-c4cc3ccc4O)[C@H](O)c3ccc(c(Cl)c3)Oc3cc2cc(c3O[C@@H]2O[C@H](CO)[C@@H](O)[C@H](O)[C@H]2O[C@H]2C[C@](C)(N)[C@H](O)[C@H](C)O2)Oc2ccc(cc2Cl)[C@H]1O` [Vancomycin hydrochloride] (20 µM), the “fold change of Tryptamine concentration” value was 0.0328 (active).
With `OC[C@H]1OC(O)[C@H](O)[C@H](O)[C@@H]1O` (stereo partly drawn) [D-allose] (50 µM) the figure was 1.02; with `COC1=CC(=O)C[C@@H](C)[C@]12Oc1c(Cl)c(OC)cc(OC)c1C2=O` [Griseofulvin] (20 µM), 1.03.
With `CN1CCN(CCCN2c3ccccc3Sc3ccc(C(F)(F)F)cc32)CC1` [Trifluoperazine dihydrochloride] (20 µM), the “fold change of Tryptamine concentration” value is 1.06.
The result for `CCCN(CCC)S(=O)(=O)c1ccc(C(=O)O)cc1` [Probenecid] (20 µM) reads 0.999; that for `C#C[C@]1(O)CC[C@H]2[C@@H]3CCC4=CC(=O)CC[C@@H]4[C@H]3CC[C@@]21C` [Norethindrone] (20 µM), 1.01; that for `NC(=O)c1ncn([C@@H]2O[C@H](CO)[C@@H](O)[C@H]2O)n1` [Ribavirin] (20 µM), 1.01.
With `Cc1c(O)cccc1C(=O)N[C@@H](CSc1ccccc1)[C@H](O)CN1C[C@H]2CCCC[C@H]2C[C@H]1C(=O)NC(C)(C)C` [Nelfinavir mesylate] (20 µM) the figure was 0.96.
As for `CC1(C)S[C@@H]2[C@H](NC(=O)Cc3ccccc3)C(=O)N2[C@H]1C(=O)O` [Benzylpenicillin sodium] (20 µM), the “fold change of Tryptamine concentration” value is 0.05 (active).
In the case of `COC(=O)Nc1nc2cc([S+]([O-])c3ccccc3)ccc2[nH]1` (centres undefined) [Oxfendazole] (20 µM), the “fold change of Tryptamine concentration” value is 1.01.
As to `CCCc1nc(C)c2c(=O)nc(-c3cc(S(=O)(=O)N4CCN(CC)CC4)ccc3OCC)[nH]n12` [Vardenafil] (20 µM), the “fold change of Tryptamine concentration” value was 0.992.
On to `NS(=O)(=O)c1cc(C(=O)O)cc(N2CCCC2)c1Oc1ccccc1` [Piretanide] (20 µM), for which the “fold change of Tryptamine concentration” value is 1.11.
For `C[C@H]1C[C@@H]2[C@H]([C@@H](O)C[C@@]3(C)[C@H]2CC[C@]3(O)C(=O)CO)[C@@]2(C)C=CC(=O)C=C12` [Methylprednisolone, 6-alpha] (20 µM), the “fold change of Tryptamine concentration” value was 1.03.
The result for `Oc1ccc2ccccc2c1N=Nc1ccccc1` [Sudan I (1-phenylazo-2-hydroxynaphthalene)] (20 µM) reads 0.919; that for `CC(=O)OCC(=O)[C@@]1(O)CC[C@H]2[C@@H]3CCC4=CC(=O)CC[C@]4(C)[C@H]3[C@@H](O)C[C@@]21C` [Cortisol acetate] (20 µM), 0.975.
For the compound `CCN(CC)CCNc1ccc(CO)c2sc3ccccc3c(=O)c12` [Hycanthone] (20 µM), the “fold change of Tryptamine concentration” value was 0.791 (active).
`CC(=O)NC[C@H]1CN(c2ccc(N3CCOCC3)c(F)c2)C(=O)O1` [Linezolid] (20 µM): the “fold change of Tryptamine concentration” value was 0.0335 (active).
In the case of `NNC(=O)c1ccncc1` [Isoniazid] (20 µM), the “fold change of Tryptamine concentration” value is 1.05.
Take `O=C(NCCO[N+](=O)[O-])c1cccnc1` [Nicorandil] (20 µM): the “fold change of Tryptamine concentration” value was 1.04.
Consider `CC(=O)[C@H]1CC[C@H]2[C@@H]3CC=C4C[C@@H](O)CC[C@]4(C)[C@H]3CC[C@]12C` [Pregnenolone] (20 µM), for which the “fold change of Tryptamine concentration” value is 1.04.
On to `OC[C@@H](O)[C@@H](O)[C@H](O)[C@H](O)CO` [Mannitol] (50 µM), for which the “fold change of Tryptamine concentration” value is 1.01.
With `CC[C@@]1(O)C(=O)OCc2c1cc1n(c2=O)Cc2cc3c(CN(C)C)c(O)ccc3nc2-1` [Topotecan] (20 µM) the figure was 0.992; with `CCCCc1ncc(/C=C(\Cc2cccs2)C(=O)O)n1Cc1ccc(C(=O)O)cc1` [Eprosartan mesylate] (20 µM), 1.08.
As for `CCN(CC)CC(=O)Nc1c(C)cccc1C` [Lidocaine hydrochloride] (20 µM), the “fold change of Tryptamine concentration” value is 1.01.
The result for `CC(C)c1nc(CN(C)C(=O)N[C@H](C(=O)N[C@@H](Cc2ccccc2)C[C@H](O)[C@H](Cc2ccccc2)NC(=O)OCc2cncs2)C(C)C)cs1` [Ritonavir] (20 µM) reads 0.822; that for `O=C(OCCOCCO)c1ccccc1Nc1cccc(C(F)(F)F)c1` [Etofenamate] (20 µM), 0.955.
Take `CCCCOc1ccc(CC(=O)NO)cc1` [Bufexamac] (20 µM): the “fold change of Tryptamine concentration” value is 0.989.
The result for `Cc1scc2c1N(C(=O)CN1CCN(C)CC1)c1ccccc1NC2=O` [Telenzepine dihydrochloride] (20 µM) reads 1.01; that for `OC[C@H]1O[C@H](O[C@H]2O[C@H](CO)[C@@H](O)[C@H](O)[C@H]2O)[C@H](O)[C@@H](O)[C@@H]1O` [Trehalose] (50 µM), 1.16; that for `NCCCC(O)(P(=O)(O)O)P(=O)(O)O` [Alendronate sodium] (20 µM), 1.1.
As for `CC(=O)Nc1ccc(CC(=O)O)cc1` [Actarit] (20 µM), the “fold change of Tryptamine concentration” value is 1.03.
With `CCCCc1cc2ccccc2c(OCCN(C)C)n1` [Dimethisoquin hydrochloride] (20 µM) the figure was 0.946; with `CC[C@H]1OC(=O)C[C@@H](O)[C@H](C)[C@@H](O[C@@H]2O[C@H](C)[C@@H](O[C@H]3C[C@@](C)(O)[C@@H](O)[C@H](C)O3)[C@H](N(C)C)[C@H]2O)[C@@H](CC=O)C[C@@H](C)C(=O)/C=C/C(C)=C/[C@@H]1CO[C@@H]1O[C@H](C)[C@@H](O)[C@@H](OC)[C@H]1OC` [Tylosin] (20 µM), 0.0522 (active); with `CN(C)CCC=C1c2ccccc2C=Cc2ccccc21` [Cyclobenzaprine hydrochloride] (20 µM), 1.19.
Regarding `CC(=C(CCO)SSCC1CCCO1)N(C=O)Cc1cnc(C)nc1N` (stereo in doubt) [Fursultiamine hydrochloride] (20 µM), the “fold change of Tryptamine concentration” value was 0.983.
The result for `CCOC(=O)O[C@]1(C(=O)OCCl)CC[C@H]2[C@@H]3CCC4=CC(=O)C=C[C@]4(C)[C@H]3[C@@H](O)C[C@@]21C` [Loteprednol etabonate] (20 µM) reads 1.03; that for `N[C@@H](CSCCCO)C(=O)O` [Fudosteine] (20 µM), 0.939.
Consider `CC1=C(C)C(=O)C(C(CCCCCC(=O)O)c2ccccc2)=C(C)C1=O` (centres undefined) [Seratrodast] (20 µM), for which the “fold change of Tryptamine concentration” value is 1.01.
Turning to `C[C@]12C=CC(=O)C=C1CC[C@@H]1[C@@H]2C(=O)C[C@@]2(C)[C@H]1CC[C@]2(O)C(=O)CO` [Prednisone] (20 µM), the “fold change of Tryptamine concentration” value is 1.04.
